Assay results reported in PubChem BioAssay (NCATS).
Results filed as inconclusive are left out. A number with no mark means an inactive call. The source made the active and inactive calls. Calls follow the shape of the dose curve; as a rule, active = well fitted cell-killing curve with a large enough effect; inconclusive = small, poorly fitted or top-dose-only effect; inactive = flat fitted curve, though single readings scatter.
% is scaled to controls: 0 for no effect and ±100 for the full control effect; potency is read from the fitted curve at half-maximal effect.

Assay: Cell Viability - LYMP1-003 - Assay at 40 hr (AID 964); also: nearly all actives have a fitted effect of over 60% in size
Details: LYMP1-003 lymphoblastoid viability; series mostly up to 92.2 µM; activity change, negative = cytotoxic: at the top concentration
From the text: NIH Chemical Genomics Center [NCGC]
NIH Molecular Libraries Screening Centers Network [MLSCN]
National Institutes of Environmental Health Sciences [NIEHS]
National Toxicology Program [NTP]
We have developed a 1536-well cell-based assay for quantitative high throughput screening (qHTS) against a number of cell lines to determine in vitro cytotoxicity of small molecules. This particular assay uses a human lymphoblastoid cell line (LYMP1-003) purchased from Coriell Institute for Medical Research.
NCGC Assay Protocol Summary:
The CellTiter-Glo luminescent cell viability assay (Promega) is a homogeneous method to measure the number of viable cells in culture. The end point readout of this assay is based on quantitation of intracellular ATP, an indicator of metabolic activity, using the luciferase reaction. Luciferase catalyzes the oxidation of beetle Luciferin to oxyluciferin and light in the presence of ATP. The luminescent signal is proportional to amount of ATP present.
Using the CellTiter-Glo luminescent cell viability assay, the amount of cellular ATP was measured in the lymphoblastoid cell line with complete culture medium following compound treatment for 40 hours. The assay was performed in opaque white Kalypsys 1536-well plates. In the screen, tetraoctylammonium bromide was used as positive control. Library compounds were measured for their ability to cause acute toxicity in the cell line, as reflected by a decrease in intracellular ATP levels, in a concentration-dependent manner. […] AC50 values were determined from concentration-response data modeled with the standard Hill equation.
qHTS protocol for CellTiter Glo lymphoblastoid cellular assay
[Step] [Parameter] [Value] [Description]
1. Reagent; 5 uL; 2500 lymphoblastoid cells/well
2. Time; 5 hr; 37 C incubation
4. Controls; 23 nL; Tetraoctylammonium bromide 6.4pM to 92 uM
5. Time; 40 hr; 37 C incubation
6. Reagent; 5 uL; CellTiter Glo reagent
7. Time; 30 min; Room Temperature
8. Detection; Luminescence; Viewlux plate reader
Keywords: cell viability, cytotoxicity, lymphoblastoid cell line, luminescence, NTPHTS, NTPHTS_NCGC, NIEHS, DSSTox, MLSMR, MLSCN, NIH Roadmap, qHTS, NCGC
With `Oc1ccccc1Cl` the “activity change, negative = cytotoxic” value was -13.9%.
For `CC(C)COC(=O)c1ccccc1C(=O)OCC(C)C`, the “activity change, negative = cytotoxic” value was 8.78%.
In the case of `O=Cc1ccccc1`, the “activity change, negative = cytotoxic” value is reported as -2.7%.
For `COC(=O)c1ccccc1C(=O)OC`, the “activity change, negative = cytotoxic” value was 1.22%.
In the case of `CCOC(=O)c1ccccc1N`, the “activity change, negative = cytotoxic” value is reported as -2.99%.
In the case of `c1ccc(Nc2ccc3ccccc3c2)cc1`, the “activity change, negative = cytotoxic” value is reported as -2.54%.
With `CCOc1cc(C=O)ccc1O` the “activity change, negative = cytotoxic” value was -5.17%.
In the case of `Cc1ccccc1O`, the “activity change, negative = cytotoxic” value is reported as -3.82%.
For `CC(=O)/C=C/c1ccccc1`, the “activity change, negative = cytotoxic” value was -2.74%.
For `CC(=O)[C@H]1CC[C@H]2[C@@H]3CCC4=CC(=O)CC[C@]4(C)[C@H]3CC[C@]12C`, the “activity change, negative = cytotoxic” value was -15.5%.
For `Oc1ccccc1O`, the Potency was 7.94 µM (active).
For `c1ccc2c(c1)-c1cccc3cccc-2c13`, the “activity change, negative = cytotoxic” value was 0.85%.
For `Oc1c(Cl)c(Cl)c(Cl)c(Cl)c1Cl`, the “activity change, negative = cytotoxic” value was -8.06%.
